# Measured values published in the supplement of paper PMC6897291.
# Counter-ions that a name gives are not always drawn.
# What was measured:
# RIVA [1] = assay: growth inhibition by drug alone (1 - RLU/untreated control) (fraction); higher = stronger inhibition; details: 177Lu-lilotomab satetraxetan 0 ug/ml
# Summary of the method: (§1)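 Compound doses on the pre-printed Selleck Cambridge Cancer Compound library plates were 10/100 nM for RIVA cells and 10/1,000 nM for U-2932 cells, seeded at 3,000 cells/well. Before seeding, cells were washed after 18 h with or without a radiolabelled anti-CD37 antibody conjugate (~600 MBq/mg; 0.5 µg/ml RIVA, 1 µg/ml U-2932). Growth inhibition was derived from RealTime-Glo luminescence relative to untreated no-drug control wells. Readings were taken daily starting on day 3, each after 1 h at 37°C, and each well's RLU was divided by the mean of 48 such wells per plate and subtracted from 1.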
# U-2932 [2] = assay: growth inhibition by drug plus 177Lu-lilotomab satetraxetan (1 - RLU/untreated control) (fraction); higher = stronger inhibition; details: 177Lu-lilotomab satetraxetan 1 ug/ml
# Summary of the method: as §1
# RIVA [3] = assay: as above; details: 177Lu-lilotomab satetraxetan 0.5 ug/ml
# Summary of the method: as §1
# U-2932 [4] = assay: growth inhibition by drug alone (1 - RLU/untreated control) (fraction); higher = stronger inhibition; details: 177Lu-lilotomab satetraxetan 0 ug/ml
# Summary of the method: as §1
Structure (SMILES),"growth inhibition by drug alone (RIVA [1]; 10 nM, time (day): 3)","growth inhibition by drug alone (RIVA [1]; 10 nM, time (day): 4)","growth inhibition by drug alone (RIVA [1]; 10 nM, time (day): 5)","growth inhibition by drug alone (RIVA [1]; 10 nM, time (day): 6)","growth inhibition by drug alone (RIVA [1]; 100 nM, time (day): 3)","growth inhibition by drug alone (RIVA [1]; 100 nM, time (day): 4)","growth inhibition by drug alone (RIVA [1]; 100 nM, time (day): 5)","growth inhibition by drug alone (RIVA [1]; 100 nM, time (day): 6)","growth inhibition by drug plus 177Lu-lilotomab satetraxetan (U-2932 [2]; 10 nM, time (day): 3)","growth inhibition by drug plus 177Lu-lilotomab satetraxetan (U-2932 [2]; 10 nM, time (day): 4)","growth inhibition by drug plus 177Lu-lilotomab satetraxetan (U-2932 [2]; 10 nM, time (day): 5)","growth inhibition by drug plus 177Lu-lilotomab satetraxetan (U-2932 [2]; 10 nM, time (day): 6)","growth inhibition by drug plus 177Lu-lilotomab satetraxetan (U-2932 [2]; 1000 nM, time (day): 3)","growth inhibition by drug plus 177Lu-lilotomab satetraxetan (U-2932 [2]; 1000 nM, time (day): 4)","growth inhibition by drug plus 177Lu-lilotomab satetraxetan (U-2932 [2]; 1000 nM, time (day): 5)","growth inhibition by drug plus 177Lu-lilotomab satetraxetan (U-2932 [2]; 1000 nM, time (day): 6)","growth inhibition by drug plus 177Lu-lilotomab satetraxetan (RIVA [3]; 10 nM, time (day): 3)","growth inhibition by drug plus 177Lu-lilotomab satetraxetan (RIVA [3]; 10 nM, time (day): 4)","growth inhibition by drug plus 177Lu-lilotomab satetraxetan (RIVA [3]; 10 nM, time (day): 5)","growth inhibition by drug plus 177Lu-lilotomab satetraxetan (RIVA [3]; 10 nM, time (day): 6)","growth inhibition by drug plus 177Lu-lilotomab satetraxetan (RIVA [3]; 100 nM, time (day): 3)","growth inhibition by drug plus 177Lu-lilotomab satetraxetan (RIVA [3]; 100 nM, time (day): 4)","growth inhibition by drug plus 177Lu-lilotomab satetraxetan (RIVA [3]; 100 nM, time (day): 5)","growth inhibition by drug plus 177Lu-lilotomab satetraxetan (RIVA [3]; 100 nM, time (day): 6)","growth inhibition by drug alone (U-2932 [4]; 10 nM, time (day): 3)","growth inhibition by drug alone (U-2932 [4]; 10 nM, time (day): 4)","growth inhibition by drug alone (U-2932 [4]; 10 nM, time (day): 5)","growth inhibition by drug alone (U-2932 [4]; 10 nM, time (day): 6)","growth inhibition by drug alone (U-2932 [4]; 1000 nM, time (day): 3)","growth inhibition by drug alone (U-2932 [4]; 1000 nM, time (day): 4)","growth inhibition by drug alone (U-2932 [4]; 1000 nM, time (day): 5)","growth inhibition by drug alone (U-2932 [4]; 1000 nM, time (day): 6)"
Clc1ccc(Nc2nnc(Cc3ccncc3)c3ccccc23)cc1 [Vatalanib dihydrochloride (PTK787)],-0.0393,-0.0522,-0.084,-0.232,-0.0903,-0.0658,-0.0924,-0.165,-0.0142,0.0115,0.0124,0.0638,-0.0725,0.0231,-0.00359,-0.0503,0.334,0.509,0.527,0.534,0.328,0.442,0.439,0.426,–,–,–,–,–,–,–,–
C[C@@H](Oc1cc(-n2cnc3ccc(CN4CCN(C)CC4)cc32)sc1C(N)=O)c1ccccc1C(F)(F)F,–,–,–,–,–,–,–,–,0.423,0.489,0.536,0.644,0.926,0.959,0.975,0.982,0.759,0.799,0.824,0.853,0.943,0.964,0.974,0.981,–,–,–,–,–,–,–,–
CN(N=O)C(=O)N[C@@H](C=O)[C@@H](O)[C@H](O)[C@H](O)CO [Streptozotocin (Zanosar)],-0.263,-0.268,-0.296,-0.472,-0.291,-0.295,-0.308,-0.376,-0.0646,-0.0512,-0.0238,0.118,-0.0995,-0.0176,-0.0119,0.0347,–,–,–,–,–,–,–,–,-0.0672,-0.049,-0.0365,0.111,-0.124,-0.0755,-0.109,-0.156
N#Cc1ccc(COC[C@H]2O[C@@H](n3c(NCc4ccc(Cl)c(Cl)c4)nc4c(N)ncnc43)[C@H](O)[C@@H]2O)cc1,-0.00484,-0.0139,-0.22,-0.465,-0.367,-0.326,-0.323,-0.395,-0.0128,0.0586,0.0723,0.037,0.12,0.128,0.109,0.165,0.498,0.574,0.59,0.586,0.472,0.543,0.557,0.551,–,–,–,–,–,–,–,–
NC(=O)c1ccc2nc(-c3ccc(Oc4ccc(Cl)cc4)cc3)[nH]c2c1,-0.00863,-0.0511,-0.0793,-0.24,-0.111,-0.096,-0.133,-0.184,0.0152,0.0513,0.0592,0.129,-0.283,-0.107,-0.0258,0.0425,–,–,–,–,–,–,–,–,0.00125,0.0235,0.00264,-0.0848,-0.16,-0.101,-0.0954,-0.129
